Test results as given in PubChem BioAssay (Tox21).
Results filed as inconclusive are left out. Entries that show only a call come without a potency. The source made the active and inactive calls. Unless noted, the call rests on the fitted dose curve.

Legend:
[1] = Nuclear factor erythroid 2-related factor 2/antioxidant responsive element (Nrf2/ARE) small molecule agonists: qHTS cell viability counter screen in human keratinocytes (AID 1919968; active means well fitted curve in the direction sought with a large enough effect in the repeat runs; an effect the other way counts as inactive or inconclusive; further: nearly all actives have a fitted effect of over 55% in size; further: potency means the concentration at half of the fitted maximal effect)
Procedure, shortened: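 KeratinoSens cells (HaCaT keratinocytes stably carrying an ARE-luciferase reporter) were seeded at 1,500 cells/well and rested 5 h at 37 C/5% CO2. They were then exposed to compounds in DMSO for 23 h. Viability was read by CellTiter-Fluor fluorescence after 1 h.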

[2] = Nuclear factor erythroid 2-related factor 2/antioxidant responsive element (Nrf2/ARE) small molecule agonists: luciferase reporter gene qHTS assay in human keratinocytes (AID 1919969); further: nearly all actives have a fitted effect of over 35% in size; further: potency means the concentration at half of the fitted maximal effect
[3] = target: Gonadotropin-releasing hormone receptor (Homo sapiens) (UniProt P30968); test: Human gonadotropin-releasing hormone receptor (GnRHR) small molecule agonists, calcium flux assay in GnRHR-HEK293 cells (AID 1920063); further: nearly all actives have a fitted effect of over 35% in size; further: potency means the concentration at half of the fitted maximal effect
Procedure, shortened: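 HEK293 cells stably expressing human GnRHR were plated 18 h at 37 °C, loaded with calcium dye 1 h at 37 °C, then given compound in agonist mode; fluorescence (Ex/Em 480/540) read kinetically for 3 min at 1 s intervals.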

[4] = G protein-coupled receptor (GPCR) small molecule agonists, calcium flux assay: HEK293 wild type cell line counter screen (AID 1920065)
Procedure, shortened: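 Cells were plated and cultured 18 h at 37 C/5% CO2, then loaded with calcium dye for 1 h at 37 C. Compounds in DMSO were pin-transferred in agonist mode, and fluorescence (Ex/Em 480/540) was read kinetically for 3 min at 1 s intervals.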

[5] = p53 small molecule agonists, cell-based qHTS assay with rat liver microsomes (AID 1963578)
Procedure, shortened: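 Rat liver microsome activation: microsomes 0.5 mg/mL, NADPH 0.5 mg/mL final; p53RE-bla cells, 16 h 37 C; LiveBLAzer readout, 2 h RT dark.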

[6] = p53 small molecule agonists, cell-based qHTS assay with human liver microsomes: qHTS cell viability counter screen (AID 1963579); further: nearly all actives have a fitted effect of over 45% in size; further: potency means the concentration at half of the fitted maximal effect
Procedure, shortened: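 Luminescent CellTiter-Glo read-out, 30 min at room temperature, gauged cytotoxicity in p53RE-bla cells exposed 16 h at 37 C to DMSO-dissolved compounds with metabolic activation by human liver microsomes and NADPH, each 0.5 mg/mL final.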

[7] = p53 small molecule agonists, cell-based qHTS assay with rat liver microsomes: qHTS cell viability counter screen (AID 1963580); further: nearly all actives have a fitted effect of over 45% in size; further: potency means the concentration at half of the fitted maximal effect
Procedure, shortened: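 In HCT-116 cells carrying a p53 response element-bla reporter, compounds were metabolically activated in situ by rat liver microsomes with NADPH over 16 h. Cell ATP content then served as the cytotoxicity measure.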

[8] = p53 small molecule agonists, cell-based qHTS assay: qHTS cell viability counter screen (AID 1963581); further: nearly all actives have a fitted effect of over 45% in size; further: potency means the concentration at half of the fitted maximal effect
Procedure, shortened: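 p53RE-bla HCT-116 cells were exposed to compounds for 16 h at 37 C; after the beta-lactamase FRET read in the same wells, CellTiter-Glo was added and luminescence (intracellular ATP) read after 30 min at room temperature.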

[9] = target: 5-hydroxytryptamine receptor 2A (Homo sapiens) (UniProt P28223); test: 5-hydroxytryptamine receptor 2A (HTR2A) small molecule antagonists, cell-based qHTS assay (AID 1963586); further: nearly all actives have a fitted effect of over 45% in size; further: potency means the concentration at half of the fitted maximal effect
Procedure, shortened: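 Antagonist-mode intracellular calcium assay: DOI (4 nM) added after 5 min compound pre-incubation at room temperature to dye-loaded HTR2A-CHO cells. Fluorescence followed for 3 min, sampled every second.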

[10] = target: 5-hydroxytryptamine receptor 2A (Homo sapiens) (UniProt P28223); test: 5-hydroxytryptamine receptor 2A (HTR2A) small molecule agonists, cell-based qHTS assay (AID 1963587); further: nearly all actives have a fitted effect of over 30% in size; further: potency means the concentration at half of the fitted maximal effect
Procedure, shortened: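 HTR2A-CHO cells, plated 18 h at 37 C/5% CO2, dye-loaded 1 h at 37 C; compounds in DMSO added by pin tool (agonist mode). Intracellular calcium flux read as kinetic fluorescence on FDSS over 2 min at 1 s intervals.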

[11] = target: Muscarinic acetylcholine receptor M1 (Homo sapiens) (UniProt P11229); test: Cholinergic receptor muscarinic 1 (CHRM1) small molecule antagonists, cell-based qHTS assay (AID 1963588); further: nearly all actives have a fitted effect of over 40% in size; further: potency means the concentration at half of the fitted maximal effect
Procedure, shortened: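 CHRM1-CHO calcium-flux assay, antagonist mode. Cells were seeded 18 h, dye-loaded 1 h at 37 C and given compound for 5 min at RT, then acetylcholine was added at 50nM. FDSS fluorescence was read 3 min; 15 concentrations, three runs.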

[12] = target: D(2) dopamine receptor (Homo sapiens) (UniProt P14416); test: Dopamine D2 receptor (DRD2) small molecule antagonists, cell-based qHTS assay (AID 1963595; active means well fitted inhibition curve with a large enough effect in the signal ratio in the repeat runs, with a control signal flat; the % refers to the signal ratio; further: potency means the concentration at half of the fitted maximal effect)
Procedure, shortened: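 In this cell-based antagonist screen, compounds act for 10 min at room temperature before a 30 min challenge with 12 nM quinpirole and 200 nM NKH477. cAMP is quantified by HTRF competition in DRD2-HEK293 cells containing 0.1 mM Ro20-1724.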

[13] = p53 small molecule agonists, cell-based qHTS assay with human liver microsomes (AID 1963577); further: potency means the concentration at half of the fitted maximal effect
Procedure, shortened: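 p53RE-bla cells; 5 h settle, 37 C/5% CO2; cpd + HLM 0.5 mg/mL + NADPH 0.5 mg/mL (final); 16 h 37 C; LiveBLAzer 2 h RT dark; fluorescence readout.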

[14] = target: Muscarinic acetylcholine receptor M1 (Homo sapiens) (UniProt P11229); test: Cholinergic receptor muscarinic 1 (CHRM1) small molecule agonists, cell-based qHTS assay (AID 1963589); further: nearly all actives have a fitted effect of over 35% in size
Procedure, shortened: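 CHO cells stably expressing human CHRM1, seeded 18 h at 37 C/5% CO2, dye-loaded 1 h at 37 C, then given compound in agonist mode; intracellular calcium fluorescence read kinetically at 1 s intervals. Fifteen concentrations, three independent runs.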

[15] = cAMP Responsive Elements (CRE) small molecule agonists, cell-based qHTS assay (AID 1963590)
Procedure, shortened: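 CRE-bla HEK 293T cells in DMEM with 10% dialyzed FBS, NEAA, pyruvate and 25 mM HEPES were plated 18 h at 37 C/5% CO2, then exposed to compounds in DMSO for 3 h before LiveBLAzer B/G FRET substrate addition.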

[16] = cAMP Responsive Elements (CRE) small molecule antagonists, cell-based qHTS assay (AID 1963591; active means well fitted inhibition curve with a large enough effect in the signal ratio in the repeat runs, not every such curve was filed as active; the % refers to the signal ratio; further: potency means the concentration at half of the fitted maximal effect)
Procedure, shortened: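 CRE-bla HEK293T cells were plated 18 h at 37 °C/5% CO2, pinned with compound in DMSO, then stimulated with NKH477 at 0.25 uM final for 3 h. LiveBLAzer B/G FRET substrate was added and plates incubated 2 h at room temperature.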

[17] = target: Beta-2 adrenergic receptor (Homo sapiens) (UniProt P07550); test: Adrenergic beta2 receptor (ADRB2) small molecule antagonists, cell-based qHTS assay (AID 1963592); further: series mostly up to about 92 µM; nearly all actives have a fitted effect of over 50% in size
Procedure, shortened: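 Cells (CHO, stable ADRB2 overexpression) incubated 18-20hr at 37C; compounds added from DMSO; agonist mix (1nM isoproterenol, 100uM IBMX, 25uM Ro-20-1724) added; 0.5hr RT; d2-cAMP and anti-cAMP-cryptate added; 1hr RT; 665/615 nm read.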

[18] = target: Beta-2 adrenergic receptor (Homo sapiens) (UniProt P07550); test: Adrenergic beta2 receptor (ADRB2) small molecule agonists, cell-based qHTS assay (AID 1963593);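 further: CHO cells stably overexpressing human ADRB2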
Procedure, shortened: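 CHO cells stably over-expressing ADRB2 were plated overnight at 37C, then dosed with compounds plus a stimulation mix containing 100uM IBMX and 25uM Ro-20-1724 for 0.5hr at room temperature. cAMP was measured by HTRF competition, 1hr.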

[19] = target: D(2) dopamine receptor (Homo sapiens) (UniProt P14416); test: Dopamine D2 receptor (DRD2) small molecule agonists, cell-based qHTS assay (AID 1963594); further: nearly all actives have a fitted effect of over 35% in size
Procedure, shortened: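 HEK293 cells stably expressing DRD2 were cultured 24 h at 37 C, then given Ro20-1724 (0.1 mM final) and compounds for 10 min at room temperature. NKH477 (200nM) was then added for 30 min. cAMP was read by HTRF.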

[20] = target: KiSS-1 receptor (Homo sapiens) (UniProt Q969F8); test: Human kisspeptin (KISS1R) small molecule agonists, calcium flux assay in KISS1R-HEK293 cells (AID 1920064; active means well fitted curve in the direction sought with a large enough effect in the repeat runs; an effect the other way counts as inactive or inconclusive)
Procedure, shortened: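 HEK293 cells stably expressing human KISS1R were plated 18 h at 37 °C, loaded with calcium dye for 1 h at 37 °C, then given compound by pin tool. Fluorescence (Ex/Em 480/540) was read kinetically for 3 min.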

5-hydroxytryptamine receptor 2A (Homo sapiens), sequence (P28223 whole entry, looked up): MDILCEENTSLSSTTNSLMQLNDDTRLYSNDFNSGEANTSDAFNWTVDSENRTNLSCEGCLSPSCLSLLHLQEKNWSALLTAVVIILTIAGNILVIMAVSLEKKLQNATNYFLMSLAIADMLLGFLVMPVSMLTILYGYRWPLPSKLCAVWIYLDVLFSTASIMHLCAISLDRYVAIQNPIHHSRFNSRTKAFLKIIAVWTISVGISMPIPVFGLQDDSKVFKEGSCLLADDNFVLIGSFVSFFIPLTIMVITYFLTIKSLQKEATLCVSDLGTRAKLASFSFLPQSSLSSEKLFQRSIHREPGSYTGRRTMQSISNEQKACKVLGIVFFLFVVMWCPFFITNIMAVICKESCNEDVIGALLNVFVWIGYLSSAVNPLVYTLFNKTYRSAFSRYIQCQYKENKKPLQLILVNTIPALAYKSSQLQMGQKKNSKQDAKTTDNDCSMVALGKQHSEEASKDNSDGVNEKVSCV
Gonadotropin-releasing hormone receptor (Homo sapiens), sequence (P30968 whole entry, looked up): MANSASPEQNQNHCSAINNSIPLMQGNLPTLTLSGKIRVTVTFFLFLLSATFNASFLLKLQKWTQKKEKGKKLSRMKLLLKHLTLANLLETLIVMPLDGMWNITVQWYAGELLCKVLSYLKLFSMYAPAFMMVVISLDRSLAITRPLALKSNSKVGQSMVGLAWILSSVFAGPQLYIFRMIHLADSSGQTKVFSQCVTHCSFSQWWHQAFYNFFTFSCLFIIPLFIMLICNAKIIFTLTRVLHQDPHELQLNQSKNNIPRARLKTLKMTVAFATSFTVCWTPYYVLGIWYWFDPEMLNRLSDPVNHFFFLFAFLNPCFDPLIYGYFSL
Beta-2 adrenergic receptor (Homo sapiens), sequence (P07550 whole entry, looked up): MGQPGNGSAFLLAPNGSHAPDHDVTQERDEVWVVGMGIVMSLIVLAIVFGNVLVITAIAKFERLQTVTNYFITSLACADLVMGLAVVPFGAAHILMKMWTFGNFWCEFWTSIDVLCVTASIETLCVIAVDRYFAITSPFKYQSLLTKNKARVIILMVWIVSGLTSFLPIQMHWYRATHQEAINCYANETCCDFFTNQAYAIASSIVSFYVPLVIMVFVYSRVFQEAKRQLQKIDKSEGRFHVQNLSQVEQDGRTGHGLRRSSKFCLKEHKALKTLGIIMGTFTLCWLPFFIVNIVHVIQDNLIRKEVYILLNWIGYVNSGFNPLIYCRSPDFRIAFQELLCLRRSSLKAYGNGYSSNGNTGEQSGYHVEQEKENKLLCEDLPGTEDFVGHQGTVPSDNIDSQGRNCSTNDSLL
D(2) dopamine receptor (Homo sapiens), sequence (P14416 whole entry, looked up): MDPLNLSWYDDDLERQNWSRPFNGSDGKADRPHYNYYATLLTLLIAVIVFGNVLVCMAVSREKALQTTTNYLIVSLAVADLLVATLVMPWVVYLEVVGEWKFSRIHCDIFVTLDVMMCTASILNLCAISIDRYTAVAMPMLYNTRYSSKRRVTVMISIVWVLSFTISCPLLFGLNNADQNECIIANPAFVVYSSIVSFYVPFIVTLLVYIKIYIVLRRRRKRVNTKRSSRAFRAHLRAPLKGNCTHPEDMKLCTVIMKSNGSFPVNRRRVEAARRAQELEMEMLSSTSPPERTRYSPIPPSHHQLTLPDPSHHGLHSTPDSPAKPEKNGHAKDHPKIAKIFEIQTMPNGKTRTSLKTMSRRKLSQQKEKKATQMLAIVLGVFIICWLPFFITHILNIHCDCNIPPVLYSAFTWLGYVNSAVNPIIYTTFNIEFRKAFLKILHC
KiSS-1 receptor (Homo sapiens), sequence (Q969F8 whole entry, looked up): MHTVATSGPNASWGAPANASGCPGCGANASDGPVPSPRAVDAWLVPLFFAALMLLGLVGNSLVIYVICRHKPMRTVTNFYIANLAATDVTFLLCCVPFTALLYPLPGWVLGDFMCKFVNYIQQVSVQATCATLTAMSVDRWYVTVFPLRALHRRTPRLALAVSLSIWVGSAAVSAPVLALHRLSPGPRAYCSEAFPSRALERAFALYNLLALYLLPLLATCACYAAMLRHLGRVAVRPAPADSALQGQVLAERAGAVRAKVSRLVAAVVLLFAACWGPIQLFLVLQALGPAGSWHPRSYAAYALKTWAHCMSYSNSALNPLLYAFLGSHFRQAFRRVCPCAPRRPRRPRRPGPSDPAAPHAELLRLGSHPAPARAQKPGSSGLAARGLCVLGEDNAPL
Muscarinic acetylcholine receptor M1 (Homo sapiens), sequence (P11229 whole entry, looked up): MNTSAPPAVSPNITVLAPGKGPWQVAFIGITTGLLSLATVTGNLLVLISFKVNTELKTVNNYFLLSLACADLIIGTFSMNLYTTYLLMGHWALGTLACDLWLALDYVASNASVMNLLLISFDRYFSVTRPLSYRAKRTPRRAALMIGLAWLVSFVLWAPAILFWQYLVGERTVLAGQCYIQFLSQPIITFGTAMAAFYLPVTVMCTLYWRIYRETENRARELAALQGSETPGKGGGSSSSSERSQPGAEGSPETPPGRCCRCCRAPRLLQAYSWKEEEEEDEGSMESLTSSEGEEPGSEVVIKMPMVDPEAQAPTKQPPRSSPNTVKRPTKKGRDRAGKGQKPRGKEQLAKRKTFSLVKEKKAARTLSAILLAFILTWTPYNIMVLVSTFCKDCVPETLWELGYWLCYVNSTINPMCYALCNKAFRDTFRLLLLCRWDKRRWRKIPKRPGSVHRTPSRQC

| Compound | Potency [1] | Potency [2] | Potency [3] | Potency [4] | Potency [5] | Potency [6] | Potency [7] | Potency [8] | Potency [9] | Potency [10] | Potency [11] | Potency [12] | Potency [13] | Potency [14] | Potency [15] | Potency [16] | Potency [17] | Potency [18] | Potency [19] | Potency [20] |
| --- | --- | --- | --- | --- | --- | --- | --- | --- | --- | --- | --- | --- | --- | --- | --- | --- | --- | --- | --- | --- |
| [Hg+2].[I-].[I-] | 4.33 µM (active) | 1.22 µM (active) | 43.6 µM (active) | inactive | inactive | 4.58 µM (active) | 12.9 µM (active) | 18.2 µM (active) | inactive | 49 µM (active) | inactive | 27.3 µM (active) |  |  |  |  |  |  |  |  |
| CCC[N+](CCC)(CCC)CCC | inactive | inactive | inactive | inactive | inactive | inactive |  | inactive | inactive |  | inactive | inactive | inactive | inactive | inactive | inactive | inactive | inactive | inactive |  |
| C=CCOC(=O)c1ccccc1N | inactive | 6.15 µM (active) | inactive | inactive |  | inactive | inactive | inactive | inactive | inactive | inactive | inactive |  | inactive | inactive |  | inactive |  | inactive |  |
| COP(N)(=S)OC | inactive | inactive | inactive |  |  |  | inactive | inactive | inactive |  | inactive | inactive |  | inactive | inactive | inactive | inactive |  | inactive | inactive |
| Cc1ccccc1OP(=O)(Oc1ccccc1C)Oc1ccccc1C | inactive | 48.8 µM (active) | inactive | inactive |  |  | inactive | inactive | inactive | inactive |  |  | 1.83 µM (active) | inactive |  | inactive | inactive |  | inactive |  |
| ClC(Cl)Br | inactive | inactive | inactive | inactive |  | inactive | inactive | inactive | inactive | inactive | inactive |  |  | inactive | inactive | inactive |  | inactive | inactive |  |
| SCc1ccco1 | inactive | 68.6 µM (active) | inactive | inactive | inactive | inactive | inactive |  | inactive | inactive | inactive | inactive | inactive | inactive | inactive | inactive |  | inactive |  |  |
| Cc1ncsc1CCCl | inactive | inactive | inactive | inactive |  | inactive | inactive | inactive | inactive | inactive | inactive | inactive |  | inactive | inactive | inactive |  | inactive | inactive |  |
| O=C(N[C@H]1CN2CCC1CC2)c1cc2ccoc2cn1 | inactive | inactive | inactive | inactive | inactive | inactive | inactive | inactive |  |  |  | inactive | inactive | inactive | inactive |  | inactive |  | inactive |  |
| C=COC(C)=O | inactive | inactive | inactive | inactive |  | inactive | inactive | inactive |  | inactive | inactive |  |  | inactive | inactive | inactive | inactive |  |  |  |
| O=C(O)C(F)(F)C(F)(F)C(F)(F)C(F)(F)C(F)(F)F | inactive | inactive | inactive | inactive | inactive | inactive | inactive | inactive | inactive | inactive | inactive | inactive | inactive | inactive | inactive | inactive | inactive | inactive | inactive |  |
| C=CC(=O)NCNC(=O)C=C | inactive | 61.1 µM (active) | inactive | inactive |  |  |  |  | inactive | inactive | inactive |  |  | inactive | inactive |  | inactive |  | inactive |  |
| CC1(c2ccc(Oc3ccccc3)cc2)OC(=O)N(Nc2ccccc2)C1=O (stereo not given) | 27.5 µM (active) | inactive | inactive | inactive | inactive |  | inactive | inactive |  |  | 5.33 µM (active) | inactive | inactive | inactive | inactive | 61.5 µM (active) |  | inactive | inactive |  |
| C=CCc1ccc(OC(=O)Cc2ccccc2)c(OC)c1 | inactive | inactive |  | inactive | inactive | inactive | inactive | inactive | inactive | inactive | inactive | inactive | inactive | inactive | inactive |  |  |  | inactive | inactive |
| COc1ccc2[nH]cc(CCN(C(C)C)C(C)C)c2c1 | inactive | inactive |  | inactive | inactive | inactive | inactive |  |  |  | inactive | inactive | inactive | inactive | inactive |  | inactive | inactive | inactive | inactive |
| C#CC(O)(C=CCl)CC (stereo not given) | inactive | inactive |  | inactive | inactive | inactive | inactive |  |  | inactive | inactive | inactive | inactive | inactive | inactive | inactive | inactive | inactive |  | inactive |
| COP(=O)(OC)O/C(=C/Cl)c1cc(Cl)c(Cl)cc1Cl | inactive | 51.3 µM (active) |  | inactive |  | inactive | inactive | inactive | 15.8 µM (active) | inactive | inactive |  |  | inactive |  |  | inactive |  | inactive | inactive |
